# Screen size: about 390,000 compounds; about 910 (0.23%) were called active. Not shown: some 5% with an inconclusive outcome. Calls come from the whole dose curve; as a rule, active = well fitted inhibition curve with a large enough effect; inconclusive = small, poorly fitted or top-dose-only effect; inactive = no such curve, though single readings can be large or run the other way. What follows is part of a selection rich in actives, with near analogues and random picks from the rest.
# Target: Ubiquitin carboxyl-terminal hydrolase 1 (Homo sapiens) (UniProt O94782)
# Experiment: Inhibitors of USP1/UAF1: Primary Screen; note: nearly all actives have a fitted effect of over 60% in size
# Conditions: recombinant USP1/UAF1, Ub-Rhodamine cleavage fluorescence; series mostly up to 57.1 µM; activity change, negative = inhibition: at the top concentration
# Source text: Deubiquitinating enzymes (DUBs) are a class of enzymes that can cleave isopeptide bond formed between the C-terminal carboxylate of ubiquitin and a lysine side-chain amino group on the target protein. Among them, ubiquitin specific proteases (USPs) constitute the largest DUB family. Human USPs are emerging as promising targets for pharmacological intervention because of their connection to a number of human diseases, including prostate, colon and breast cancer (1, 2), pediatric acute lymphoblastic leukemia (3), and familial cylindromatosis (4). The advantage of inhibiting USPs lies in the potential specificity of therapeutic intervention that can lead to better efficacy and reduce nonspecific side effects. In a collaboration between the University of Delaware and the NIH Chemical Genomics Center, a high-throughput screen assay was developed to screen for USP1/UAF1 inhibitors. This miniaturized assay has a fluorescent read-out and is used to screen the NIH Molecular Libraries Small Molecule Repository (MLSMR) in order to identify a small molecule that inhibits USP1. NIH Chemical Genomics Center [NCGC] NIH Molecular Libraries Probe Centers Network [MLPCN] MLPCN Grant: DA030552 Assay Submitter (PI): Zhihao Zhuang, University of Delaware 1. Priolo, C., et al. (2006) The isopeptidase USP2a protects human prostate cancer from apoptosis. Cancer Res 66, 8625-8632 2. Popov, N., et al. (2007) The ubiquitin-specific protease USP28 is required for MYC stability. Nat Cell Biol 9, 765-774 3. De Pitta, C., et al. (2005) A leukemia-enriched cDNA microarray platform identifies new transcripts with relevance to the biology of pediatric acute lymphoblastic leukemia. Haematologica 90, 890-898 4. Kovalenko, A., et al. (2003) The tumour suppressor CYLD negatively regulates NF-kappaB signalling by deubiquitination. Nature 424, 801-805
# 3 microliters of reagents (buffer in columns 3 and 4 as negative control and 1nM USP1/UAF1 complex in columns 1, 2, and 5-48) are dispensed into Greiner black solid bottom 1536-well assay plates. Compounds are then transferred via Kalypsys pin tool equipped with 1536-pin array (10nl slotted pins, V&P Scientific, San Diego, CA). Following an incubation step of 15 min at room temperature, 1ul of Ub-Rho substrate (150nM final concentration) is added to initiate the reaction. The plates are immediately centrifuged at 1000 rpm for 15 seconds, and subsequently transferred to a ViewLux high-throughput CCD imager (PerkinElmer) wherein kinetic measurements of fluorescence are acquired using 480 nm excitation/540 nm emission filter set (6 reads every 60 seconds, see Table 1). All reagents are diluted in an assay buffer consisting of 50mM HEPES (pH 7.8), 0.5mM EDTA, 0.1 mg/ml BSA, 1mM TCEP, and 0.01% Tween-20.
# % is set by controls: 0 for no effect and ±100 for the full control effect; potency is the fitted concentration of half-maximal effect.
# Ubiquitin carboxyl-terminal hydrolase 1 (Homo sapiens), sequence (O94782 whole entry, looked up): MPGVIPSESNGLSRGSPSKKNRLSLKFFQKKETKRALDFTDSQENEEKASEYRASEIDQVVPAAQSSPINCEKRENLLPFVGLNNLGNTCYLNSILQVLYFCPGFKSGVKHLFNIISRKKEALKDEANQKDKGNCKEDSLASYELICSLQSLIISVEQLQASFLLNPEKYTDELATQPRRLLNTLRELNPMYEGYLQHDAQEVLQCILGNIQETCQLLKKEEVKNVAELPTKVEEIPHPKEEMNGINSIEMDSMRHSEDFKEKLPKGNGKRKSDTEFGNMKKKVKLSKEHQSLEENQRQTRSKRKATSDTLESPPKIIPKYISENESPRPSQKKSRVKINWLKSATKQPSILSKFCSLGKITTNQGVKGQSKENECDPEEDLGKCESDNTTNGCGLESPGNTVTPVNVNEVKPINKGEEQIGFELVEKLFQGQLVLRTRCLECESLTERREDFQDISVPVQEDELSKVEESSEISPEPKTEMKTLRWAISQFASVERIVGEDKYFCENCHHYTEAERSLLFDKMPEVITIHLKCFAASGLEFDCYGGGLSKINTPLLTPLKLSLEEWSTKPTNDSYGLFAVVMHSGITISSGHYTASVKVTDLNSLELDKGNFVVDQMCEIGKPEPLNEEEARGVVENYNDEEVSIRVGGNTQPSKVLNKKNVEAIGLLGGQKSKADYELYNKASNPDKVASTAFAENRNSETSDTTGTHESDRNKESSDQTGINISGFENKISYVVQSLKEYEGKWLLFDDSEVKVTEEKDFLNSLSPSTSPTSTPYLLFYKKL
SMILES,"activity change, negative = inhibition",Potency
Cn1c(COc2ccccc2C(C)(C)C)nc2ccccc21,3.12% (inactive),–
CCc1ccc(CNC(=O)C2CCN(c3nn4cc(-c5ccc(F)cc5)nc4s3)CC2)cc1,-6.33% (inactive),–
CCC(=O)Nc1ccc(C)cc1-c1nc2ccccc2n(Cc2ccccc2)c1=O,-10.8% (inactive),–
Brc1ccc(C2=CC(c3ccco3)n3ncnc3N2)cc1 (configuration not stated),–,31.6 µM (active)
Cc1ccc2onc(CC(=O)N3CCN(c4ccc(Cl)cc4)CC3)c2c1,-10.2% (inactive),–
CCS(=O)(=O)c1nc(S(=O)(=O)c2ccc(C)cc2)c(NCc2ccc(Cl)cc2)s1,1.22% (inactive),–
CSc1nn(Cc2cccc(C)c2)c(N)c1S(=O)(=O)c1ccccc1,-28.8% (inactive),–
CC(C)(C)OC(=O)N1CCC(c2c(C(=O)NCc3ccccn3)cnn2-c2ccc(F)cc2)CC1,7.78% (inactive),–
CC(=O)Nc1cc(C(=O)NCc2ccc(F)cc2Cl)ccc1Sc1ccc(Cl)cc1,-26.4% (inactive),–
COCCNC(=O)c1cc(-c2cccc(Cl)c2)on1,-23.1% (inactive),–
CCc1ccc(NC(=O)c2cc(S(=O)(=O)N3CCCC(C)C3)cn2C)cc1 (configuration not stated),-21.5% (inactive),–
Fc1ccc(CN2CCc3nc(Nc4ccccc4)ncc3C2)cc1F,-10.4% (inactive),–
Cc1c(NC(=O)Nc2ccc(F)c(Cl)c2)c(=O)n(-c2ccccc2)n1C,-6.4% (inactive),–
CCn1c(=O)c2cc(C(=O)NCCc3ccc(Cl)cc3)sc2c2ccccc21,-21.3% (inactive),–
COC(=O)c1ccc(NC(=O)c2cc(S(=O)(=O)N3CCC(C)CC3)cn2C)cc1,-7.47% (inactive),–
Cc1cc2nc3c(=O)n(Cc4ccccc4)c(=O)[nH]c3nc2cc1N,–,25.1 µM (active)
COc1cc(OC)c(NC(=O)c2c3c(nn2C)-c2ccccc2SC3)cc1Cl,-25.8% (inactive),–
CCOc1ccc(CCNC(=O)c2c(C)oc3ncn(C)c(=O)c23)cc1,-10.1% (inactive),–
COc1ccc(CCNC(=O)c2cc3cccc4c3n2CC(C)S4)c(OC)c1OC (configuration not stated),-25.8% (inactive),–
CCN(Cc1ccccc1)C(=O)c1cn(-c2cccc(OC)c2)c(=O)c2ccccc12,-13.1% (inactive),–
O=C(C1CCC(Cn2c(=O)c3sccc3n(Cc3ccccc3F)c2=O)CC1)N1CCCCC1 (configuration not stated),-29.1% (inactive),–
Cc1csc2nc(COC(=O)c3ccc(NC(=O)COc4ccccc4F)cc3)cc(=O)n12,-3.82% (inactive),–

# Source: PubChem BioAssay AID743255 (National Center for Advancing Translational Sciences (NCATS), 2014)
